Compounds without any hit were thinned out: in the full panel of roughly 83,000, 20% have a hit.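 For each line, cells grew in 96-well plates with the test compound present at a single concentration for 48 hours.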 Unmarked numbers belong to inactive results. Activity calls are given as the source filed them. Rule for the calls: active = growth percent below 10; inactive = the rest.
Legend:
Assay in all cases: NCI-60 one-dose screen, 48 h (100 = growth as untreated, 0 = no growth, -100 = all killed)
Conditions in all cases: 10 µM unless noted
NCI-H23 lung = system: NCI-H23 lung
NCI-H226 lung = system: NCI-H226 lung
NCI-H322M lung = system: NCI-H322M lung
HOP-62 NSCLC = system: HOP-62 NSCLC
NCI-H460 lung = system: NCI-H460 lung
NCI-H522 lung = system: NCI-H522 lung
A549/ATCC NSCLC = system: A549/ATCC NSCLC
786-0 renal = system: 786-0 renal
COLO 205 colon = system: COLO 205 colon
HOP-92 NSCLC = system: HOP-92 NSCLC

| SMILES | growth (NCI-H23 lung) | growth (NCI-H226 lung) | growth (NCI-H322M lung) | growth (HOP-62 NSCLC) | growth (NCI-H460 lung) | growth (NCI-H522 lung) | growth (A549/ATCC NSCLC) | growth (786-0 renal) | growth (COLO 205 colon) | growth (HOP-92 NSCLC) |
| --- | --- | --- | --- | --- | --- | --- | --- | --- | --- | --- |
| CC(C)[C@H]1COC(=O)N1[C@@H]1C(=O)N([C@@H](CCC(=O)N2CCN(C3CCCC3)CC2)C(=O)N[C@@H]2CCCc3ccccc32)[C@@H]1/C=C/c1cccc(Br)c1 | 64.7% | 74% | 39.3% | 59.5% | 31.6% | 27.4% | 25.7% | 44.3% | 24% |  |
| CCN(CC)CCCCNc1ccc(NCCCCN(CC)CC)c2c1C(=O)c1ccccc1C2=O | 77.5% | 113% | 110% | 101% | 57.4% | 96.6% |  | 82% | 76.1% |  |
| O=C1/C(=C/c2ccc(Cl)cc2Cl)CN(S(=O)(=O)c2ccccc2)C/C1=C\c1ccc(Cl)cc1Cl | -37.6% (active) | 58.3% | -0.804% (active) | -2.25% (active) | -24.1% (active) | -34.1% (active) | 3.06% (active) | -81.2% (active) | -15.9% (active) |  |
| COc1ccc(CN(c2ccc(C)cc2)C2OC(=O)c3ccccc32)cc1OC (centres undefined) | 106% | 91.1% | 99.6% | 106% |  | 97.2% | 88.3% | 98.5% | 138% | 91.3% |
| O=C1CC(c2nc3ccccc3[nH]2)CN1C1CCCCC1 (centres undefined) | 89.8% | 95.4% | 103% | 94.9% |  | 89.3% | 104% | 110% | 102% | 91.3% |
| Cn1c(=O)c2[nH]c(C(O)C(O)C(O)C(O)CO)nc2n(C)c1=O (centres undefined) | 100% | 95.1% | 93.7% | 96% |  | 86.7% | 88.7% | 107% | 103% | 109% |
| CN(C)CCCC(=O)Nc1ccc(Cn2nnc3c2C(=O)c2nnn(Cc4ccc(NC(=O)CCCN(C)C)cc4)c2C3=O)cc1 | 2.08% (active) | 102% | 38.5% | 83.2% |  | 71.8% |  | 96.9% | -9.75% (active) | 116% |
| Oc1c(Cl)cc(Cl)cc1CNc1nccnn1 | 102% | 92% | 99.3% | 103% |  | 105% | 102% | 111% | 100% | 101% |
| C=C1CC2(OC1=O)C(=O)Nc1ccccc12 (centres undefined) | 67.7% | 72.9% | 93.8% | 108% |  | -45.7% (active) | 100% | 76.2% | 10.3% | 9.19% (active) |
| CCCCCCNC(=O)Oc1ccc(/C(=C(\C)c2ccccc2)c2ccc(OCCN(CC)CC)cc2)cc1 | 69.6% | 82.6% | 90% | 83.2% |  | 47.8% | 49.9% | 44.7% | -4.77% (active) | 39.1% |
| O=S(=O)(NCCCNc1cc(-c2cn(-c3ccccc3)nc2-c2ccccc2)ccn1)c1ccc(C(F)(F)F)cc1 | 58.7% | 54.3% | 66.8% | 82% |  | 72.1% | 40.9% | 29% | 33.1% | 32.2% |
| O=[N+]([O-])c1cccc(-c2nc3sccn3c2-c2ccnc(NCCNS(=O)(=O)c3ccc(C(F)(F)F)cc3)n2)c1 | 43.3% | 40.3% | 61.8% | 73% |  | 34.3% | 31.9% | 60.3% | 37.2% | 44.7% |
| Cc1ccc(Nc2c(C(N)=O)cnc3ccc(-c4csc(N)n4)cc23)cc1 | 88.3% | 88.3% | 108% | 96.4% |  | 101% | 95.4% | 101% | 96.3% | 90.2% |
| COc1ccc2nc3cc(Cl)ccc3c(N3CCN(c4ccnc(N5CCN(C)CC5)n4)CC3)c2c1 | 34.6% | 90.2% | 94.2% | 73.4% |  | -60.4% (active) | 83.4% | 78.9% | -45.3% (active) | 59.6% |
| CN1CCN(Cc2ccc(NC(=O)c3cncc(C#Cc4cncc5nccnc45)c3)cc2C(F)(F)F)CC1 | 33.8% | 5.97% (active) | 43.6% | 53.5% |  | 43.8% |  | 73.1% | 2.52% (active) | -11.9% (active) |
| Cc1cc(N/N=C/c2nc(-c3ccc(Cl)cc3)oc2C)c2cc(Cl)ccc2n1 | 111% | 98.4% | 79.1% | 103% |  | -1.87% (active) | 21.9% | -39.8% (active) | 83.7% | 69.5% |
| O=C(/C=C/c1cccc(Br)c1)c1ccccc1 | 98.7% | 92.8% | 97.7% | 70% |  | 64.1% | 72.7% | 72.3% | 99.7% |  |
| CNCCCn1c2c(c3ccc([N+](=O)[O-])cc3c1=O)C(=O)c1cc(OC)cnc1-2 | -55.4% (active) | -81.5% (active) | -5.51% (active) | -33.4% (active) |  | -29% (active) | -82% (active) | -78.5% (active) | -13.2% (active) | -7.43% (active) |
| O=C(CCN1CCOCC1)Nc1ccc(Cn2nnc3c2C(=O)c2nnn(Cc4ccc(NC(=O)CCN5CCOCC5)cc4)c2C3=O)cc1 | -20.9% (active) | 86.5% | 10% | 70.9% |  | -28.9% (active) |  | 98.5% | -73.8% (active) | -20% (active) |
| COc1ccc(-c2nn(-c3ccccc3)cc2/C=C2\SC(=O)NC2=O)cc1 | 94.8% | 98.9% | 117% | 101% |  | 81.6% | 105% | 81.1% | 123% | 96.6% |
| COc1ccc(/C=N\NC(=O)c2ccncc2)cc1O | 93.8% | 92.6% | 99.3% | 93% |  | 81.4% | 93.7% | 93.7% | 110% | 92.9% |

Source: PubChem BioAssay (NCI)
